# About 83,000 compounds went through this panel and 20% of them were active in at least one assay; those are over-represented in the sample as a whole.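 Values shown are percent growth following 48 h exposure of cells in 96-well plates to a single concentration of compound; below 10 was considered active.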 Unmarked numbers belong to inactive results. Active and inactive are the calls of the source.
# Test system: MDA-MB-468 breast
# Test: NCI-60 one-dose screen, 48 h (100 = growth as untreated, 0 = no growth, -100 = all killed)
# Details: 10 µM unless noted
row,Structure (SMILES),growth
1,O=C1c2cc(Br)ccc2-n2c1nc1cc(Br)ccc1c2=O,76.6%
2,O=Cc1cc2ccccc2nc1Oc1ccc(C(F)(F)F)cc1,90.7%
3,COc1cc(-c2c(-c3ccccc3)c[nH]c2C(=O)NCCCO)c(OC)c2c1OCO2,102%
4,CCC(CC)N1C(=O)/C(=c2\sc3n(c2=O)NC2C(N=3)N(CC)C(=O)N2CC)c2ccccc21 (stereo unspecified),79.9%
5,O=C(OCC1OC(n2cc(C(F)(F)F)c(=O)[nH]c2=O)CC1OC(=O)c1ccc([N+](=O)[O-])cc1)c1ccc([N+](=O)[O-])cc1 (stereo unspecified),85.3%
6,O=C1C(=C(O)c2ccccc2)C(=O)c2ccccc21,120%
7,O=c1oc2cc(OS(=O)(=O)c3ccc(F)cc3)ccc2c2c1CCCCC2,31.3%
8,O=C(Oc1ccccc1Cl)c1ccc(Cl)cc1Cl,103%
9,CCCCCCCCNc1cccc2c1C(=O)c1ccccc1C2=O,95.4%
10,CO[C@H]1CC(O[C@@H]2/C(C)=C/C[C@@H]3C[C@@H](C[C@]4(CC[C@H](C)[C@@H](C5CCCCC5)O4)O3)OC(=O)[C@@H]3C=C(C)/C(=N/O)[C@H]4OC/C(=C\C=C\[C@@H]2C)[C@]43O)O[C@@H](C)C1O (stereo partly specified),-87% (active)
11,COCCNc1ccc2c3c(cccc13)C(=O)N(CCN(C)C)C2=O,45.2%
